# The list is not random: actives were taken first. Their share in the collection is about 2.4%.
# D2 PAM-1 = Beta-Arrestin HTS for Positive Allosteric Modulators of the Human D2 Dopamine Receptor: Potentiators. 0.23% of 360,000 active. DiscoveRx D2 beta-arrestin cells, luminescence, 90 min; 100% = 57 uM dopamine signal. potentiation, % (no concentration beside the values). D(2) dopamine receptor (Homo sapiens), P14416. AID 624464, 2012; in the data active means potentiation above about 50%; inconclusive means mostly about 30% to 49%
# Target sequence (P14416 whole entry, looked up): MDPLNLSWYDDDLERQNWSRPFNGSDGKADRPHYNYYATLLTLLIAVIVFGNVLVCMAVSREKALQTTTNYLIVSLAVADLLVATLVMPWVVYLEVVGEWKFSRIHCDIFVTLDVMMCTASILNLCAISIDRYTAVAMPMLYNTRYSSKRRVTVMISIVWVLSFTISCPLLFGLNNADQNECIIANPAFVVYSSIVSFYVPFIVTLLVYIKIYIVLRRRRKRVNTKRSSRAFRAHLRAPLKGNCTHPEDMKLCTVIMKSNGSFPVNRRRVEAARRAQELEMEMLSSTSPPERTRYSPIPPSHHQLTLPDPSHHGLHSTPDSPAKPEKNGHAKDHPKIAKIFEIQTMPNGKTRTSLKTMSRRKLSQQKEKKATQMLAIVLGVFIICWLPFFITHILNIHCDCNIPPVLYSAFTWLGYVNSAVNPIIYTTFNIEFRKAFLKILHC
#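 PathHunter D2 cells, attached overnight at 37 deg C, received compound in DMSO plus dopamine at EC20 (50 nM final) for 90 min at 37 deg C. Beta-arrestin recruitment was read as luminescence after 1 h with detection reagent at ambient temperature.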
# D2 antagonist = HTS Assay for Allosteric Antagonists of the Human D2 Dopamine Receptor: Primary Screen for Antagonists; D(2) dopamine receptor (Homo sapiens), P14416; HEK293 TREx D2 cells, calcium flux, dopamine EC80; inhibition, % at 10 µM; 2% of 340,000 active; in the data active means inhibition above about 30%; inactive means below that, where a call was filed
#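 Overnight-induced (tetracycline, 30 C) HEK293 T-REx cells carrying force-coupled D2 receive a no-wash calcium dye, then compound, then EC80 dopamine at 180 s; signals are read kinetically throughout.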
# D2 ag-1 = Beta-Arrestin HTS for Positive Allosteric Modulators of the Human D2 Dopamine Receptor: Agonists | D(2) dopamine receptor (Homo sapiens), P14416 | AID 624465, 2012 | 0.084% of 360,000 active | DiscoveRx PathHunter D2 beta-arrestin, luminescence, 90 min; 100% = 57 uM dopamine signal | activation, % (test concentration not listed); in the data active means activation above about 40%; inconclusive means between about 15% and that limit
#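 Agonist mode: compounds alone added to overnight-plated D2 PathHunter cells for 90 min at 37 C, with 57 uM final dopamine (EC100) defining full response. Beta-arrestin recruitment detected by chemiluminescent reagent, read after 1 h at ambient temperature.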
# D2 ag-2 = HTS Assay for Allosteric Agonists of the Human D2 Dopamine Receptor: Primary Screen for Agonists; HEK293 T-REx D2 cells, calcium flux agonist mode; D(2) dopamine receptor (Homo sapiens), P14416; 0.53% of 340,000 active; AID 485358, 2010; activation, % at 2 µM;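 active means activation over 3 SD above normal in the single-dose calcium agonist read, cut at about 30% in these data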
#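 Agonism is scored from calcium flux in a force-coupled, inducible HEK293 cell line expressing D2, read kinetically for 180 s after compound addition against dopamine controls.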
# D2 PAM-2 = HTS Assay for Positive Allosteric Modulators of the Human D2 Dopamine Receptor: Primary Screen for Potentiators; potentiation, % at 10 µM; 0.34% of 340,000 active; HEK293 T-REx D2, calcium flux, EC20 dopamine potentiation; AID 485347, 2010; D(2) dopamine receptor (Homo sapiens), P14416;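 active means potentiation over 3 SD above the plate norm, cut at about 30% in these data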
#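 Potentiation of an EC20 dopamine calcium response is measured in a force-coupled, tetracycline-inducible Hek293 Trex D2 line. Compound-only kinetic reads over 180 s flag agonists before dopamine addition.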
# Hits are given with their value; . = inactive; ? = inconclusive; / = no result shown.
SMILES,D2 PAM-1,D2 antagonist,D2 ag-1,D2 ag-2,D2 PAM-2
COc1ccc(-c2cc(C(=O)N3CCOCC3)no2)cc1,.,35,.,.,.
COc1ccccc1CCNC(=O)C(=O)NCC(c1ccco1)S(=O)(=O)c1ccc(F)cc1 (configuration not stated),/,/,/,.,.
CCN(CC)c1ccc(/C=C/C(=O)C2C(=O)C=C(C)OC2=O)cc1 (configuration not stated),.,50,.,83,/
COc1cc2c(c(O)c1OC)C(=O)C(OC)CCC2 (configuration not stated),.,32.0,.,.,.
CN(C)CCCNc1oc(-c2ccc(Cl)cc2)nc1S(=O)(=O)c1ccccc1,.,/,.,/,/
CC(C)c1nnc(N2C(=O)C(O)=C(C(=O)c3cccs3)C2c2ccccc2)s1 (configuration not stated),.,48,.,166,.
COc1ccccc1OC1OC2COC(c3ccco3)OC2C(O)C1NC(C)=O (configuration not stated),.,.,.,.,.
C/C(=N\NC(=O)c1ccccc1F)c1ccc2c(c1)Nc1ccccc1S2,87.2,.,?,.,.
CCC(Sc1nc2nccnc2c(=O)n1Cc1ccc(OC)cc1)C(=O)NC1CCCCC1 (configuration not stated),/,/,/,.,.
Oc1ccc2ccccc2c1C=Nc1ccccc1-c1nc2ccccc2[nH]1,53,41,.,.,.
COc1ccc(CNC(=O)CCNS(=O)(=O)c2cc(Br)cnc2N)cc1,.,.,.,.,46
CCN(CC)S(=O)(=O)c1ccc(C)c(C)c1,.,.,.,.,.
CC(=O)Oc1ccc2c(c1)Oc1cc(OC(C)=O)ccc1C21OC(=O)c2ccccc21,?,84,.,165,.
COc1ccc(CNC(=O)C2CCCN(S(=O)(=O)c3ccc(-n4cnnn4)cc3)C2)cc1 (configuration not stated),.,36,.,.,.
O=S(=O)(c1ccccc1)N1N=C(c2cccs2)CC1c1ccc(Br)cc1 (configuration not stated),.,.,.,.,34.6
COc1cccc(OC)c1C(=O)Nc1cccc(-c2nc3cc(C)cc(C)c3o2)c1,/,/,/,.,.
COc1ccc(Cl)cc1NC(=O)CN(C)C(=O)Cc1ccc2c(c1)CCC2,.,.,.,.,.
Cc1ccsc1C(C(=O)NCc1ccccc1)N(C(=O)c1csnn1)c1ccccc1 (configuration not stated),.,33,.,.,.
CCNC(=O)Nc1ccc(-n2nc(C)c(C(=O)OCC)c2C)nc1,.,45,.,.,.
COc1cccc(CN2CCN(Cc3cccc(Oc4ccccc4)c3)CC2)c1OC,.,.,.,.,.
C(=N\Nc1nc(-c2ccccc2)cs1)/c1cccs1,63,.,.,.,.
Cc1cc(C)c(C)c(OCCCCN2CCCCC2)c1,.,55,.,.,.
COc1ccc(NC(=O)Cn2cnc3c(nc4n3CCCCC4)c2=O)c(OC)c1,/,/,/,.,.
Cc1ccc(C(=O)NCC(c2ccco2)S(=O)(=O)c2ccc(Cl)cc2)cc1C (configuration not stated),/,/,/,.,.
CCOc1ccc(OCCOCCN2CCc3ccccc3C2)cc1,.,68.4,.,.,.
SMILES,D2 PAM-1,D2 antagonist,D2 ag-1,D2 ag-2,D2 PAM-2
O=C(CCn1c(=O)oc2ccccc21)Nc1cccc(Cl)c1,.,.,.,.,.
Cc1ccc(-c2nc(CN3CCCCC3CCN3CCCC3=O)c(C)o2)o1 (configuration not stated),.,/,.,/,/
COc1ccc(NC(=O)Cn2c(=O)n(-c3cccc(C)c3)c(=O)c3c2c2cc(C)ccc2n3C)cc1Cl,/,/,/,.,.
COc1ccccc1OCCCCN1CCCCC1,.,/,.,/,.
N#Cc1sc2nc(C3CC3)cc(-c3ccccc3)c2c1N,.,.,.,.,.
CCCCN1CCNC[C@@H]1Cc1ccccc1,.,.,.,.,.
COc1ccc(OC)c(N2CC(O)(c3cccs3)[N+]3=C2SCCC3)c1 (configuration not stated),.,40.0,.,.,.
O=C(NCc1ccc(F)cc1)C(=O)NCC(c1ccco1)S(=O)(=O)c1cccs1 (configuration not stated),/,/,/,.,.
O=C(N[C@H]1CC1c1ccccc1)c1ccc([N+](=O)[O-])cc1 (some centres not stated),.,33,.,.,.
COc1ccc2[nH]c(C(=O)Nc3ccc(C)c(F)c3)cc2c1,.,.,.,.,.
CCOc1ccccc1NC(=O)NCc1ccc2c(c1)OCO2,.,.,.,.,.
CSc1c(CC(=O)NCCO)n(C)c2ccccc12,.,.,.,.,.
CCOc1ccc(C(=O)c2cn(CC(=O)Nc3ccc(C)c(C)c3)c3ccc(OCC)cc3c2=O)cc1,/,/,/,.,.
COc1ccc(CCN(Cc2cc3cccc(C)c3[nH]c2=O)C(=O)NC2CCCCC2)cc1OC,.,31.3,.,.,.
COc1ccc2ccccc2c1CN1CCN(C)CC1,.,39.8,.,.,.
CCNc1nc(NCC)nc(N/N=C/c2ccc(N(C)C)cc2)n1,.,.,.,.,.
COc1ccc(C(CNC(=O)c2cccc(N(C)C)c2)N2CCCC2)cc1 (configuration not stated),.,47,.,.,.
COc1cccc(OC(=O)N2CCOCC2)c1,.,.,.,.,.
O=C(COC(=O)/C=C/c1ccccc1)Nc1ccccc1Br,.,40.1,.,.,.
COC(=O)C1C(O)CCC2CN3CCc4c([nH]c5ccccc45)C3CC21 (configuration not stated),.,50,.,.,.
O=C(NCc1ccccc1)c1ccc(N2CCC3(CC2)CC(c2ccccc2)=NO3)c([N+](=O)[O-])c1,.,.,.,.,.
O=C(NCCCN1CCOCC1)c1cccc(S(=O)(=O)N2CCN(c3ccccc3)CC2)c1,.,.,.,.,.
Cc1ccc(N(Cc2cccs2)C(=O)c2ccco2)cc1,/,/,/,/,.
CC1CCN(S(=O)(=O)c2ccc(NC(=O)CN3CCN(C)CC3)cc2)CC1,.,.,.,.,.
Cc1ccn(CC(C)C(=O)O)n1 (configuration not stated),.,34,.,.,.

# High-throughput results: PubChem, National Center for Advancing Translational Sciences (NCATS)
